Source: PubChem BioAssay (EPA / NIEHS)
Calls of active or inactive are those of the source. How the source made its calls: active means hit-call score of the fitted dose curve at least 0.9, where 1 is the maximum; inactive means score below 0.9.

Key:
[1] = BSK_hDFCGF_SRB: Viability Assessment in the BioMAP Diversity Plus: hDFCGF Assay (AID 2283061); conditions: primary human foreskin fibroblasts;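 further: cells exposed to compound for 24 h before the read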
Procedure, shortened: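 Viability was read as total protein: after 10% TCA fixation, wells were stained with 0.1% sulforhodamine B and read at 560 nm. Primary human foreskin fibroblasts were dosed for 24 h, with bidirectional fitting versus DMSO.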

[2] = read-out: TIMP metallopeptidase inhibitor 1 (TIMP1), TIMP1 (gene 7076); test: BSK_hDFCGF_TIMP1: BioMAP Diversity Plus: hDFCGF Assay for TIMP metallopeptidase inhibitor 1 (TIMP1) Biomarker Activity (AID 2283062); conditions: primary human foreskin fibroblasts; actives raise or lower the signal
Procedure, shortened: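 TIMP-1 measured by ELISA 24 h after chemical dosing of primary human skin fibroblasts, with gain or loss fitted relative to DMSO. Parallel SRB staining (560 nm) monitored overt cytotoxicity.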

[3] = read-out: Monokine induced gamma interferon (MIG), CXCL9 (gene 4283); test: BSK_hDFCGF_MIG: BioMAP Diversity Plus: hDFCGF Assay for Monokine induced gamma interferon (MIG) Biomarker Activity (AID 2283063); conditions: primary human foreskin fibroblasts; actives raise or lower the signal
Procedure, shortened: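 Human primary foreskin fibroblasts in the hDFCGF system, exposed to test chemical for 24 h; MIG measured by ELISA. Bidirectional curve fitting against DMSO negative control as activity baseline.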

[4] = read-out: Matrix Metallopeptidase 1 (MMP1), MMP1 (gene 4312); test: BSK_hDFCGF_MMP1: BioMAP Diversity Plus: hDFCGF Assay for Matrix Metallopeptidase 1 (MMP1) Biomarker Activity (AID 2283064); conditions: primary human foreskin fibroblasts; actives raise or lower the signal
Procedure, shortened: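 Primary human foreskin fibroblasts in the hDFCGF system were dosed with test chemical, and MMP1 was measured by ELISA 24 h later. Values come from bidirectional curve fitting against the DMSO baseline.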

[5] = read-out: Vascular cell adhesion molecule 1 (VCAM1), VCAM1 (gene 7412); test: BSK_hDFCGF_VCAM1: BioMAP Diversity Plus: hDFCGF Assay for Vascular cell adhesion molecule 1 (VCAM1) Biomarker Activity (AID 2283065); conditions: primary human foreskin fibroblasts; actives raise or lower the signal
Procedure, shortened: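 ELISA readout of VCAM-1 on human dermal fibroblast primary cultures, 24 h after chemical exposure. Gain or loss of signal fitted in both directions against DMSO baseline.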

[6] = read-out: Plasminogen activator inhibitor-1 (PAI1), SERPINE1 (gene 5054); test: BSK_hDFCGF_PAI1: BioMAP Diversity Plus: hDFCGF Assay for Plasminogen activator inhibitor-1 (PAI1) Biomarker Activity (AID 2283066); conditions: primary human foreskin fibroblasts; actives raise or lower the signal
Procedure, shortened: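 Human foreskin fibroblast primary cells, 24 h chemical exposure; PAI-1 measured by ELISA. Bidirectional fitting relative to DMSO; parallel cultures stained with SRB for total protein to flag overt cytotoxicity.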

[7] = read-out: Intercellular Adhesion Molecule 1 (ICAM1), ICAM1 (gene 3383); test: BSK_KF3CT_ICAM1: BioMAP Diversity Plus: KF3CT Assay for Intercellular Adhesion Molecule 1 (ICAM1) Biomarker Activity (AID 2283067); conditions: primary human keratinocytes with fibroblasts; actives raise or lower the signal
Procedure, shortened: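 Cell-surface ICAM-1 was measured by ELISA 24 h after dosing primary human skin keratinocytes co-cultured with fibroblasts. Parallel SRB staining tracked overt cytotoxicity. Gain or loss of signal was fitted relative to DMSO.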

[8] = read-out: Interferon-gamma inducible Protein 10 (IP10), CXCL10 (gene 3627); test: BSK_KF3CT_IP10: BioMAP Diversity Plus: KF3CT Assay for Interferon-gamma inducible Protein 10 (IP10) Biomarker Activity (AID 2283068); conditions: primary human keratinocytes with fibroblasts; actives raise or lower the signal
Procedure, shortened: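 KF3CT co-culture (keratinocytes + foreskin fibroblasts), 24 h compound, IP-10 by ELISA; bidirectional fit vs DMSO baseline.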

[9] = BSK_KF3CT_SRB: Viability Assessment in the BioMAP Diversity Plus: KF3CT Assay (AID 2283069); conditions: primary human keratinocytes with fibroblasts;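 further: total protein by sulforhodamine B staining as a cytotoxicity measure; read 24 h after compound addition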
Procedure, shortened: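 Human primary keratinocyte plus foreskin fibroblast co-culture exposed to chemicals for 24 h. Total protein measured by 0.1% sulforhodamine B staining after 10% TCA fixation, read at 560 nm; bidirectional fitting versus DMSO baseline.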

[10] = read-out: Interleukin-1 alpha (IL1a), IL1A (gene 3552); test: BSK_KF3CT_IL1a: BioMAP Diversity Plus: KF3CT Assay for Interleukin-1 alpha (IL1a) Biomarker Activity (AID 2283070); conditions: primary human keratinocytes with fibroblasts; actives raise or lower the signal
Procedure, shortened: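 Human keratinocyte plus foreskin fibroblast primary co-culture, sampled 24 h after chemical dosing. IL-1a measured by ELISA; responses fitted bidirectionally against DMSO baseline (negative control), so gain or loss of signal both count.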

[11] = read-out: TIMP metallopeptidase inhibitor 2 (TIMP2), TIMP2 (gene 7077); test: BSK_KF3CT_TIMP2: BioMAP Diversity Plus: KF3CT Assay for TIMP metallopeptidase inhibitor 2 (TIMP2) Biomarker Activity (AID 2283071); conditions: primary human keratinocytes with fibroblasts; actives raise or lower the signal
Procedure, shortened: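 Co-culture of human primary keratinocytes and foreskin fibroblasts, measured 24 h after chemical dosing. TIMP-2 quantified by ELISA and fitted in both directions relative to DMSO. Cytotoxicity checked in parallel cultures by SRB total-protein staining.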

[12] = read-out: Transforming growth factor beta 1 (TGFb1), TGFB1 (gene 7040); test: BSK_KF3CT_TGFb1: BioMAP Diversity Plus: KF3CT Assay for Transforming growth factor beta 1 (TGFb1) Biomarker Activity (AID 2283072); conditions: primary human keratinocytes with fibroblasts; actives raise or lower the signal
Procedure, shortened: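 Human keratinocyte/foreskin fibroblast co-culture; TGF-b1 measured by ELISA 24 h after dosing, fitted bidirectionally versus DMSO. Cytotoxicity checked in parallel cultures by total protein (SRB staining, 560 nm).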

[13] = read-out: C-C motif chemokine 2 (Homo sapiens) (UniProt P13500); test: BSK_KF3CT_MCP1: BioMAP Diversity Plus: KF3CT Assay for Monocyte Chemoattractant Protein 1 (MCP1/CCL2) Biomarker Activity (AID 2283073); conditions: primary human keratinocytes with fibroblasts; actives raise or lower the signal
Procedure, shortened: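 ELISA read-out of MCP-1, 24 h post-dose, in primary human skin keratinocytes co-cultured with fibroblasts. Parallel SRB staining monitors cytotoxicity; changes fitted both directions relative to DMSO.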

[14] = read-out: Matrix Metallopeptidase 9 (MMP9), MMP9 (gene 4318); test: BSK_KF3CT_MMP9: BioMAP Diversity Plus: KF3CT Assay for Matrix Metallopeptidase 9 (MMP9) Biomarker Activity (AID 2283074); conditions: primary human keratinocytes with fibroblasts; actives raise or lower the signal
Procedure, shortened: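 Keratinocyte plus foreskin fibroblast human primary skin co-culture was dosed with chemical and MMP-9 was quantified by ELISA 24 h later. Bidirectional curve fitting used DMSO as negative control and activity baseline.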

[15] = read-out: urokinase plasminogen activator (uPA), PLAU (gene 5328); test: BSK_KF3CT_uPA: BioMAP Diversity Plus: KF3CT Assay for urokinase plasminogen activator (uPA) Biomarker Activity (AID 2283075); conditions: primary human keratinocytes with fibroblasts; actives raise or lower the signal
Procedure, shortened: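 Human keratinocyte plus foreskin fibroblast primary co-culture exposed to chemical for 24 h. uPA levels were quantified by ELISA, and activity was fitted bidirectionally against a DMSO negative-control baseline.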

CD40, CD40 (gene 958) = test: BSK_LPS_CD40: BioMAP Diversity Plus: LPS Assay for CD40 Biomarker Activity (AID 2283076); conditions: primary human HUVEC with PBMC; actives raise or lower the signal
Procedure, shortened: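 In the LPS system of human endothelial cells with peripheral blood mononuclear cells, CD40 levels were read by ELISA 24 h post-treatment. Signal changes in either direction were fitted against the DMSO baseline, with parallel SRB protein staining.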

[16] = read-out: E-selectin (Homo sapiens) (UniProt P16581); test: BSK_LPS_Eselectin: BioMAP Diversity Plus: LPS Assay for Eselectin Biomarker Activity (AID 2283077); conditions: primary human HUVEC with PBMC; actives raise or lower the signal
Procedure, shortened: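 E-selectin ELISA on LPS-stimulated endothelial cell/PBMC co-cultures, read 24 h post-treatment; gains and losses fitted against DMSO. Parallel SRB staining (0.1% SRB after 10% TCA fixation, 560 nm) flags overt cytotoxicity.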

[17] = read-out: Interleukin-8 (IL8), CXCL8 (gene 3576); test: BSK_LPS_IL8: BioMAP Diversity Plus: LPS Assay for Interleukin-8 (IL8) Biomarker Activity (AID 2283078); conditions: primary human HUVEC with PBMC; actives raise or lower the signal
Procedure, shortened: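 ELISA read-out of IL-8 after 24 h chemical treatment of LPS-activated endothelial/PBMC human primary co-cultures. Changes either up or down relative to DMSO; overt cytotoxicity checked by sulforhodamine B staining in parallel wells.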

[18] = BSK_LPS_SRB: Viability Assessment in the BioMAP Diversity Plus: LPS Assay (AID 2283079); conditions: primary human HUVEC with PBMC;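 further: total protein by sulforhodamine B absorbance as a cytotoxicity measure; measured one day after compound addition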
Procedure, shortened: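 SRB viability endpoint: cells fixed with 10% TCA, stained with 0.1% SRB, read at 560 nm, 24 h post-dose. HUVEC/PBMC co-culture; signal change in either direction scored relative to DMSO.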

[19] = read-out: Interleukin-1 alpha (IL1a), IL1A (gene 3552); test: BSK_LPS_IL1a: BioMAP Diversity Plus: LPS Assay for Interleukin-1 alpha (IL1a) Biomarker Activity (AID 2283080); conditions: primary human HUVEC with PBMC; actives raise or lower the signal
Procedure, shortened: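 Readout is IL-1a level by ELISA, 24 h post-dose, fitted as gain or loss relative to DMSO. System: LPS-activated human primary co-culture of vascular endothelium and peripheral blood mononuclear cells, with parallel SRB total-protein cytotoxicity.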

Measured: AC50

E-selectin (Homo sapiens), sequence (P16581 whole entry, looked up): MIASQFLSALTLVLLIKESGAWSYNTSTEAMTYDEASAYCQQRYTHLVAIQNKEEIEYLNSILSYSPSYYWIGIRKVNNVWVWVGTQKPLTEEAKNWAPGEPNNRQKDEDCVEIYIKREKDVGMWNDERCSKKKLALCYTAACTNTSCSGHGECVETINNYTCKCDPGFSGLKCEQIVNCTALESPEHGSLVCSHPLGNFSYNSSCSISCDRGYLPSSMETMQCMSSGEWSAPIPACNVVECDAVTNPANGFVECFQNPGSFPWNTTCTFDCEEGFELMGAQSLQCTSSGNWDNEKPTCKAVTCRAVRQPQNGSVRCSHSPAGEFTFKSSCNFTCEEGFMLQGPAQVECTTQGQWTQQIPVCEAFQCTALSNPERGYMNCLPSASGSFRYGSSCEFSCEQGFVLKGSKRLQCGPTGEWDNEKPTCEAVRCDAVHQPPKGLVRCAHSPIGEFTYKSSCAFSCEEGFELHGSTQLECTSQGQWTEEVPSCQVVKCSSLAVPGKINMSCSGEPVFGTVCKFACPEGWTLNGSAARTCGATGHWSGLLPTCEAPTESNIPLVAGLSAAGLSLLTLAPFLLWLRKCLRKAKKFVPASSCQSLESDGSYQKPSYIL

O=C(Oc1ccccc1)c1cccc(C(=O)Oc2ccccc2)c1
inactive: all assays above

CCCC[C@H]1CN(CC2CCOCC2)C(=O)OC12CCN(C1(C)CCN(C(=O)c3c(C)ncnc3C)CC1)CC2
inactive: all assays above

O=C1O[C@H]([C@H](O)CO)C(O)=C1O
not listed: [18]
inactive: all other assays above

CCCC(=O)O
not listed: [18]
inactive: all other assays above

COC(=O)CCCC(=O)OC
not listed: [18]
inactive: all other assays above

CCc1nc(N)nc(N)c1-c1ccc(Cl)cc1
not listed: [18]
inactive: all other assays above

CS(=O)(=O)c1ccc([C@@H](C[C@H]2CCC(=O)C2)C(=O)Nc2cnccn2)cc1Cl
inactive: all assays above

CCC(C)N(C)C(=O)c1cc2ccccc2c(-c2ccccc2Cl)n1 (stereo unspecified)
inactive: all assays above

Cc1ccc(C(C)(C)C)c(O)c1
not listed: [18]
inactive: all other assays above

COc1ccc(OC(F)(F)F)cc1CN[C@H]1CCCN[C@H]1c1ccccc1
active: CD40, CD40 (gene 958) 26.6 µM | [17] 9.98 µM
not listed: [18]
inactive: all other assays above

CC(C)(O)c1ccc(CNC(=O)c2cccnc2Oc2ccc(F)cc2)cc1
active: [6] 0.457 µM
inactive: all other assays above

NC=O
not listed: [18]
inactive: all other assays above

CC(=O)OC1CC(C)OC(C)O1 (stereo unspecified)
active: [6] 0.523 µM
not listed: [18]
inactive: all other assays above

O=C(O)CN(CC(=O)O)CC(=O)O
not listed: [18]
inactive: all other assays above
